# Measurements published in PubChem BioAssay (EPA / NIEHS).
# Inconclusive results are not listed. The source made the active and inactive calls. Rule for the calls: active = hit-call score of the fitted dose curve at least 0.9, where 1 is the maximum; inconclusive = response in the unintended direction; inactive = score below 0.9.
# Test: ACEA_ER_AUC_viability: ACEA Biosciences xCELLigence Real-Time Cell Analysis on Estrogen Receptor Agonism for Viability (AID 2283782);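 note: hit means loss of impedance signal meaning reduced cell growth or viability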
# Outline: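 Viability endpoint: reduced impedance area under the curve relative to DMSO, recorded by real-time electrode sensing over ~80 h of continuous exposure. Duplicate plates of T47D in hormone-depleted medium; eight concentrations, 1:4 dilutions, 100 uM maximum.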
Compound,outcome,AC50
NCc1ccco1,inactive,
O=C(CS)OCCOC(=O)CS,,82.2 µM (active)
CC1C2CC(CC2C2CCCC(O)C2)C1(C)C (configuration not stated),,84.8 µM (active)
CCCCCCCC(=O)OCCCCCC,inactive,
C1=CC2C3C=CC(C3)C2C1 (configuration not stated),inactive,
OCCCCC(O)CO (configuration not stated),inactive,
COC(=O)c1ccc(OC)cc1,inactive,
CCOC(=O)CC(C)O (configuration not stated),inactive,
CN(C)C(=O)Nc1ccc(Oc2ccc(Cl)cc2)cc1,inactive,
CC(C)=CCCC(C)CC(=O)O (configuration not stated),inactive,
COC(=O)C=C(C)CCC=C(C)C,inactive,
CCCC[P+](CCCC)(CCCC)CCCC,,91.7 µM (active)
